“And” between values parts separate entries of the source, which are not always exact repeats. Equal values may be shown once. Unmarked numbers belong to inactive results. The source made the active and inactive calls. No rule for the calls is given here.
Columns and labels:
[1] = test system: Aerobactin synthetase IucA (Klebsiella pneumoniae hvKP1); assay: IucA enzyme inhibition, primary screen, biochemical, Spectrum library (AID 1346200); conditions: malachite green pyrophosphate, A620, at 8 µM, hits give low values;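 also: 100% = wells without compound and 0% = wells lacking enzyme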
[2] = test system: Aerobactin synthetase IucA (Klebsiella pneumoniae, hypervirulent); assay: biochemical IucA inhibition screen of LOPAC library by absorbance (AID 1346212); conditions: IucA enzyme assay, absorbance (OD) readout; hits give low values;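 tested at 8 µM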;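 also: 100% = no compound wells and 0% = no enzyme wells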

Compound: N=C(N)SCCN
- activity remaining [1]: 98.6%
- remaining activity [2]: 109%

Compound: O=C(O)C1=CCCNC1
- activity remaining [1]: 98.7%
- remaining activity [2]: 96.8%

Compound: O=C(O)c1cccnc1Nc1cccc(C(F)(F)F)c1
- activity remaining [1]: 117%
- remaining activity [2]: 115%

Compound: CCCCC[C@H](CC(=O)NO)C(=O)N[C@H](C(=O)N1CCC[C@H]1CO)C(C)C
- activity remaining [1]: 109%
- remaining activity [2]: 111%

Compound: CC1=C(/C=C/C(C)=C/C=C/C(C)=C\C(=O)O)C(C)(C)CCC1
- activity remaining [1]: 116%
- remaining activity [2]: 85.8%

Compound: Fc1ccc([C@@H]2CCNC[C@H]2COc2ccc3c(c2)OCO3)cc1
- activity remaining [1]: 108%
- remaining activity [2]: 121%

Compound: CC(=O)N[C@@H](CS)C(=O)O
- activity remaining [1]: 110%
- remaining activity [2]: 108%

Compound: CN(C)CCCN1c2ccccc2Sc2ccc(Cl)cc21
- activity remaining [1]: 115%
- remaining activity [2]: 110%

Compound: CN(C)CCOC(=O)COc1ccc(Cl)cc1
- activity remaining [1]: 124%
- remaining activity [2]: 112%

Compound: O=C(c1ccccc1)c1ccc2n1CCC2C(=O)O (stereo not given)
- activity remaining [1]: 128%
- remaining activity [2]: 120%

Compound: CN/C(=C\[N+](=O)[O-])NCCSCc1ccc(CN(C)C)o1
- activity remaining [1]: 91.1%
- remaining activity [2]: 101%

Compound: C[N+](C)(C)CCCCCC[N+](C)(C)C
- activity remaining [1]: 122%
- remaining activity [2]: 99.1% and 87%

Compound: Cc1cnc(NC(=O)C2=C(O)c3ccccc3S(=O)(=O)N2C)s1
- activity remaining [1]: 118%
- remaining activity [2]: 120%

Compound: C[C@](N)(Cc1ccc(O)cc1)C(=O)O
- activity remaining [1]: 120%
- remaining activity [2]: 110%

Compound: CC(C(=O)O)c1cccc(C(=O)c2ccccc2)c1 (stereo not given)
- activity remaining [1]: 106%
- remaining activity [2]: 120%

Compound: CCn1cc(C(=O)O)c(=O)c2cc(F)c(N3CCNC(C)C3)c(F)c21 (stereo not given)
- activity remaining [1]: 104%
- remaining activity [2]: 118%

Compound: Nc1ccc(S(=O)(=O)Nc2ccnn2-c2ccccc2)cc1
- activity remaining [1]: 117%
- remaining activity [2]: 99.3%

Compound: N[C@@H](Cc1ccc(O)c(O)c1)C(=O)O
- activity remaining [1]: 115%
- remaining activity [2]: 97%

Compound: NCCS
- activity remaining [1]: 117%
- remaining activity [2]: 110%

Compound: COc1cc(Cc2cnc(N)nc2N)cc(OC)c1OC
- activity remaining [1]: 93.2%
- remaining activity [2]: 76.5%

Compound: Cc1c(OCC(F)(F)F)ccnc1CS(=O)c1nc2ccccc2[nH]1 (stereo not given)
- activity remaining [1]: 121%
- remaining activity [2]: 111%

Compound: CC(C)COCC(CN(Cc1ccccc1)c1ccccc1)N1CCCC1 (stereo not given)
- activity remaining [1]: 126%
- remaining activity [2]: 91.4%

Compound: CC(C)Cn1c(=O)n(C)c(=O)c2[nH]cnc21
- activity remaining [1]: 108% and 118%
- remaining activity [2]: 108%

Compound: CCN(CC)CCCC(C)Nc1ccnc2cc(Cl)ccc12 (stereo not given)
- activity remaining [1]: 93%
- remaining activity [2]: 122%

Compound: O=C(/C=C/c1ccc(O)cc1)c1ccc(O)cc1O
- activity remaining [1]: 98.7%
- remaining activity [2]: 93.6%

Compound: Cc1cc(C(C)(C)C)cc(C)c1CC1=NCCN1
- activity remaining [1]: 126%
- remaining activity [2]: 115%

Compound: O=[N+]([O-])c1cccc2c(Br)[nH]nc12
- activity remaining [1]: 118%
- remaining activity [2]: 110%

Compound: Oc1cc(O)c2c(c1)O[C@H](c1ccc(O)c(O)c1)[C@@H](O)C2
- activity remaining [1]: 93%
- remaining activity [2]: 106%

Compound: COc1cc2nc(N3CCN(C(=O)c4ccco4)CC3)nc(N)c2cc1OC
- activity remaining [1]: 127%
- remaining activity [2]: 84.9%

Compound: CCSC(=N)N
- activity remaining [1]: 103%
- remaining activity [2]: 93.6%

Compound: c1ccc([C@H]2CN3CCSC3=N2)cc1
- activity remaining [1]: 117%
- remaining activity [2]: 112%

Compound: CN(C)CCCN1c2ccccc2CCc2ccccc21
- activity remaining [1]: 107%
- remaining activity [2]: 90.4%

Compound: CN(C)c1nc(N(C)C)nc(N(C)C)n1
- activity remaining [1]: 118%
- remaining activity [2]: 120%

Compound: CCCCC1C(=O)N(c2ccccc2)N(c2ccccc2)C1=O
- activity remaining [1]: 117%
- remaining activity [2]: 102%

Compound: COc1cc2c(c(OC)c1OC)-c1ccc(OC)c(=O)cc1[C@@H](NC(C)=O)CC2
- activity remaining [1]: 115%
- remaining activity [2]: 112%

Compound: NC12CC3CC(CC(C3)C1)C2
- activity remaining [1]: 107%
- remaining activity [2]: 119%

Compound: CCCNC(=O)NS(=O)(=O)c1ccc(Cl)cc1
- activity remaining [1]: 118%
- remaining activity [2]: 103%

Compound: CCCCNC(=O)NS(=O)(=O)c1ccc(C)cc1
- activity remaining [1]: 120%
- remaining activity [2]: 95.4%

Compound: CCCC(CCC)C(=O)O
- activity remaining [1]: 108%
- remaining activity [2]: 110%

Compound: Cc1cc(N)c2ccccc2[n+]1CCCCCCCCCC[n+]1c(C)cc(N)c2ccccc21
- activity remaining [1]: 82.6%
- remaining activity [2]: 105%

Compound: C1CCc2nnnn2CC1
- activity remaining [1]: 112%
- remaining activity [2]: 107%

Compound: CCN(Cc1ccncc1)C(=O)C(CO)c1ccccc1 (stereo not given)
- activity remaining [1]: 98.9%
- remaining activity [2]: 98.9%

Compound: Cc1ccc(C(=O)Nc2ccc(S(=O)(=O)O)c3cc(S(=O)(=O)O)cc(S(=O)(=O)O)c23)cc1NC(=O)c1cccc(NC(=O)Nc2cccc(C(=O)Nc3cc(C(=O)Nc4ccc(S(=O)(=O)O)c5cc(S(=O)(=O)O)cc(S(=O)(=O)O)c45)ccc3C)c2)c1
- activity remaining [1]: 69% (active)
- remaining activity [2]: 34.4% (active)

Compound: OCCN1CCN(CCCN2c3ccccc3Sc3ccc(Cl)cc32)CC1
- activity remaining [1]: 121%
- remaining activity [2]: 112%

Compound: NNCCc1ccccc1
- activity remaining [1]: 112%
- remaining activity [2]: 93.4%

Compound: NC(=O)c1ncn([C@@H]2O[C@H](CO)[C@@H](O)[C@H]2O)n1
- activity remaining [1]: 120%
- remaining activity [2]: 96.8%

Compound: CC(=O)OC(C)C[N+](C)(C)C (stereo not given)
- activity remaining [1]: 80.8%
- remaining activity [2]: 119%

Compound: CNCCCC12CCC(c3ccccc31)c1ccccc12
- activity remaining [1]: 105%
- remaining activity [2]: 109%

Compound: CN(C)CCCN1c2ccccc2Sc2ccccc21
- activity remaining [1]: 109%
- remaining activity [2]: 95%

Compound: COc1ccc(C2CNC(=O)C2)cc1OC1CCCC1 (stereo not given)
- activity remaining [1]: 120%
- remaining activity [2]: 91.4%

Compound: COc1cc2nc(N3CCN(C(=O)C4CCCO4)CC3)nc(N)c2cc1OC (stereo not given)
- activity remaining [1]: 119%
- remaining activity [2]: 102%

Compound: O=C1CC2(CCCC2)CC(=O)N1CCCCN1CCN(c2ncccn2)CC1
- activity remaining [1]: 118%
- remaining activity [2]: 111%

Compound: O=C(CCCN1CC=C(n2c(=O)[nH]c3ccccc32)CC1)c1ccc(F)cc1
- activity remaining [1]: 111%
- remaining activity [2]: 98.7%

Compound: CNCCC(Oc1ccc(C(F)(F)F)cc1)c1ccccc1 (stereo not given)
- activity remaining [1]: 96.1%
- remaining activity [2]: 96.6%

Compound: CCn1cc(C(=O)O)c(=O)c2cc3c(cc21)OCO3
- activity remaining [1]: 109%
- remaining activity [2]: 95.5%

Compound: Oc1ccc(O)cc1
- activity remaining [1]: 121%
- remaining activity [2]: 105%

Compound: C#CCN(C)Cc1ccccc1
- activity remaining [1]: 122%
- remaining activity [2]: 80.8%

Compound: COC(=O)[C@H]1[C@H]2C[C@H]3c4[nH]c5ccccc5c4CCN3C[C@H]2CC[C@@H]1O
- activity remaining [1]: 107%
- remaining activity [2]: 95.4%

Compound: CC1(C)NC(=O)N(c2ccc([N+](=O)[O-])c(C(F)(F)F)c2)C1=O
- activity remaining [1]: 124%
- remaining activity [2]: 98.2%

Compound: CC(C)[N+](C)(CCOC(=O)C1c2ccccc2Oc2ccccc21)C(C)C
- activity remaining [1]: 105%
- remaining activity [2]: 92.2%

Compound: Nc1ncn([C@@H]2O[C@H](CO)[C@@H](O)[C@H]2O)c(=O)n1
- activity remaining [1]: 104%
- remaining activity [2]: 112%

Compound: CN1CCC(=C2c3ccccc3CC(=O)c3sccc32)CC1
- activity remaining [1]: 100%
- remaining activity [2]: 112%

Compound: CC(C)(C)NCC(O)c1cc(O)cc(O)c1 (stereo not given)
- activity remaining [1]: 109%
- remaining activity [2]: 109%

Compound: C[C@H](CS)C(=O)N1CCC[C@H]1C(=O)O
- activity remaining [1]: 99.1%
- remaining activity [2]: 99.3%

Compound: CN1C2CCC1CC(OC(c1ccccc1)c1ccccc1)C2 (stereo not given)
- activity remaining [1]: 101%
- remaining activity [2]: 113%

Compound: Clc1ccc2c(c1)C(N1CCNCC1)=Nc1ccccc1O2
- activity remaining [1]: 109%
- remaining activity [2]: 126%

Compound: CCCCNc1ccc(C(=O)OCCN(C)C)cc1
- activity remaining [1]: 118%
- remaining activity [2]: 97.3%

Compound: CN1CCN(CCCN2c3ccccc3Sc3ccc(C(F)(F)F)cc32)CC1
- activity remaining [1]: 122%
- remaining activity [2]: 93.4%

Compound: CN(C)CCC=C1c2ccccc2C=Cc2ccccc21
- activity remaining [1]: 111%
- remaining activity [2]: 109%

Compound: O=C(c1ccc(OCCN2CCCCC2)cc1)c1c(-c2ccc(O)cc2)sc2cc(O)ccc12
- activity remaining [1]: 105%
- remaining activity [2]: 92%

Compound: CN[C@H](CC(=O)O)C(=O)O
- activity remaining [1]: 118%
- remaining activity [2]: 118%

Compound: COc1ccc2c(c1)c(CC(=O)O)c(C)n2C(=O)c1ccc(Cl)cc1
- activity remaining [1]: 103%
- remaining activity [2]: 92%

Compound: CC(=O)OCC1=C(C(=O)O)N2C(=O)[C@@H](NC(=O)Cc3cccs3)[C@H]2SC1
- activity remaining [1]: 109%
- remaining activity [2]: 117%

Compound: Clc1ccccc1C(c1ccccc1)(c1ccccc1)n1ccnc1
- activity remaining [1]: 113%
- remaining activity [2]: 117%

Compound: C[N+](C)(C)CCOC(N)=O
- activity remaining [1]: 93.2%
- remaining activity [2]: 119%

— PubChem BioAssay
